A selection: hits, their analogues and other compounds. The true share with any hit is near 3%.
PAX8 inh HTS = PAX8 transcriptional activity inhibition | inhibition, % at 12.6 µM | RMG-I TPO-luciferase reporter, SteadyGlo, 24 h | actives 1.2% (n = 360,000);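 active means mean replicate inhibition at least 60% with every replicate also reaching 60%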;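 further: luciferase light reporting Pax8 driven TPO promoter activity; plate controls were median of neutral control wells for no effect and mitoxantrone controls for full effect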
EWS-Fli inh = blocks EWS/Fli oncoprotein-driven transcription | A673 NR0B1-luciferase reporter, viability-normalised | inhibition, % at 12.6 µM | actives 0.67% (n = 350,000);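 active means mean inhibition of at least 50% after viability correction, with every replicate also passing that limit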;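 further: firefly luciferase signal divided by Alamar Blue viability fluorescence both relative to DMSO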
Peg3 prom inh = inhibitors of Peg3 promoter. HeLa PEG-Prom luciferase reporter, luminescence, overnight. inhibition, % at 20 µM. actives 1.7% (n = 360,000). AID 588405;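 active means inhibition of at least 50% at 20 µM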
Shn3 3UTR inh = inhibitors of Schnurri-3 3'UTR reporter in osteoblasts; actives 0.52% (n = 360,000); Clone20 osteoblast Shn3 3'UTR firefly luciferase, 24 h; inhibition, % at 12.5 µM; AID 588674;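 active means mean inhibition of at least 75% with every replicate also reaching 75%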;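 further: 0% = median of neutral control wells and 100% = pilot-screen positive control compound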
ABHD5-PLIN5 inh = ABHD5-PLIN5 protein interaction inhibition; actives 0.78% (n = 360,000); inhibition, % at 4 µM; Split G. princeps luciferase complementation, luminescence, 4 h;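 active means inhibition above the mean inhibition across every tested compound plus 3 SD, cut at about 22% in these data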;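 further: 0% = DMSO only wells and the 100% control is not disclosed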
MITF TRPM1 inh = reduces MITF-dependent TRPM1 promoter luciferase signal; SK-MEL-5 TRPM1 promoter luciferase, 24 h; inhibition, % at 12.5 µM; actives 0.83% (n = 330,000); AID 488899;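 active means mean inhibition across replicates of 60% or more, whatever share of single replicates reaches that level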
Numbers without * were called inactive; ? = inconclusive; / = no result shown.

SMILES	PAX8 inh HTS	EWS-Fli inh	Peg3 prom inh	Shn3 3UTR inh	ABHD5-PLIN5 inh	MITF TRPM1 inh
COc1cc([N+](=O)[O-])cc(/C=N/NC(=O)c2ccc(C)nc2)c1O	3	/	6	-7	4	1
COc1ccc(CCCNC(=O)C2Cc3c(-c4cccc(C(C)=O)c4)ccnc3O2)cc1 (stereo not drawn)	34	?	-10	3	12	/
COCCCn1c(SCC(=O)Nc2ccc(C)cc2)nc2ccccc2c1=O	12	-9	21	18	0	-6
COCCn1c(C)cc(C(=O)COC(=O)c2ccc[nH]c2=O)c1C	-41	/	52*	1	3	15
C[C@@H]1CCCCO[C@H](CN(C)C(=O)CCC(F)(F)F)[C@H](C)CN([C@@H](C)CO)C(=O)c2cc(NC(=O)Nc3ccc4c(c3)OCO4)ccc2O1	68*	4	/	/	/	/
Cn1nc2c3cc(F)ccc3n(Cc3ccc(F)cc3)cc-2c1=O	11	4	31	-9	1	-1
COc1cccc(/C=N/Nc2ncnc3scc(-c4ccccc4)c23)c1O	76*	/	60*	85*	14	70*
C[C@@H]1CN([C@H](C)CO)C(=O)c2cc(NS(=O)(=O)c3cn(C)cn3)ccc2O[C@H]1CN(C)S(=O)(=O)c1ccccc1	/	2	/	/	/	/
C[C@H]1CCCCO[C@H](CN(C)C(=O)Nc2ccc(C(F)(F)F)cc2)[C@@H](C)CN([C@@H](C)CO)C(=O)c2cc(NS(=O)(=O)c3ccccc3)ccc2O1	79*	20	/	/	/	/
N#CC1=C(N)Oc2cc(N)ccc2C1c1ccc(Cl)cc1 (stereo not drawn)	20	7	25	-2	-1	4
CC(=O)Oc1ccc(/C=C2/CCc3ccccc3C2=O)cc1	-40	74*	-171	-88	-3	-72
CCNC(=O)[C@@H]1[C@@H](CO)[C@@H]2Cn3c(cccc3=O)[C@H]1N2CCC(F)(F)F	-10	-4	/	/	/	/
Cc1[nH]c(=O)c(C(=O)/C=C/c2ccccc2F)c2c1CCCC2	/	36	110*	6	51*	84*
Cc1ccc(NC(=S)NNc2ncc(C(F)(F)F)cc2Cl)c(C)c1	/	/	23	11	-2	-10
Cc1cc2nc(-c3ccco3)c(Cc3ccccc3C(F)(F)F)n2c(C)c1Br	-4	2	/	/	40*	/
O=C(Nc1nc2ccccc2n1CCN1CCOCC1)c1cn(-c2ccccc2)nc1-c1ccccc1	/	/	84*	72	6	36
C[C@@H]1CCCCO[C@@H](CN(C)Cc2ccc(C(F)(F)F)cc2)[C@@H](C)CN([C@H](C)CO)C(=O)c2cc(NS(=O)(=O)c3ccc(Cl)cc3)ccc2O1	-16	-11	/	/	/	/
C[C@@H]1CN([C@H](C)CO)C(=O)Cc2cc(NC(=O)Nc3ccc(C(F)(F)F)cc3)ccc2O[C@@H]1CN(C)Cc1ccc(-c2ccccc2)cc1	15	-9	/	/	/	/
CC=Cc1ccc2n(c1=O)C[C@H]1[C@H](CO)[C@@H](C(=O)NCc3ccccc3)N(CCC(F)(F)F)[C@@H]21 (mixture of isomers)	0	-4	/	/	/	/
C=C(C)[C@@H]1CC[C@]2(C(=O)O)CC[C@]3(C)[C@H](CC[C@@H]4[C@@]5(C)CC[C@H](O)C(C)(C)[C@@H]5CC[C@]43C)[C@@H]12	-1	-1	54*	-2	-9	5
N#Cc1nc(Nc2cc(F)cc(F)c2)c2ncn(CC(F)F)c2n1	-104	-66	-334	-45	-1	-57
O=C(CCCn1cc([N+](=O)[O-])cn1)NCc1ccccc1	-1	6	26	-3	1	-16
CCCN(CCC)C(=O)CSc1nc2ccccc2c(=O)n1CC1COc2ccccc2O1 (stereo not drawn)	16	/	51*	2	12	7
N#Cc1ccc(NC(=O)COC(=O)C2CCC2)cc1	113*	1	6	3	-4	/
CC(C)NC(=O)Nc1cccc2c1O[C@@H](CN(C)CC1CCCCC1)[C@H](C)CN([C@@H](C)CO)C2=O	/	8	/	/	/	/
SMILES	PAX8 inh HTS	EWS-Fli inh	Peg3 prom inh	Shn3 3UTR inh	ABHD5-PLIN5 inh	MITF TRPM1 inh
CCCSc1cc(NCCOC(C)=O)c([N+](=O)[O-])c2nonc12	16	-13	14	4	-13	4
Cc1ccc2nc(Cl)c3nnnn3c2c1	/	/	111*	97*	3	40
C[C@@H]1CCCCO[C@H](CN(C)Cc2ccccc2)[C@@H](C)CN([C@@H](C)CO)C(=O)c2cc(NC(=O)Nc3ccc4c(c3)OCO4)ccc2O1	6	-63	/	/	/	/
COc1ccc(-n2nc3c(N4CCC(C(=O)NCC(C)c5ccccc5)CC4)nnc(C)c3c2C)cc1 (stereo not drawn)	57	/	75*	?	7	68*
CN(C)c1ccc(/C=C/C(=O)c2ccc3c(c2)OCO3)cc1	-54	-29	-285	-26	-1	-33
CO[C@@H]1CN(C)C(=O)c2ccc(NC(=O)NC(C)C)cc2OC[C@H](C)N(CCC(F)(F)F)C[C@H]1C	/	5	/	/	/	/
Cc1cccc(-c2cc3c(N=O)c4ccccc4c-3n[nH]2)c1	-66	-4	-114	-22	-9	-4
CCOc1ccc(-n2c(=S)sc3c(=O)[nH]c(SCC(=O)NCC4CCCO4)nc32)cc1 (stereo not drawn)	110*	1	3	4	12	-18
CN1C(=O)c2cc(NC(=O)Nc3ccccc3Cl)ccc2OC[C@@H]2O[C@H](CC(=O)NCCCN3CCOCC3)CC[C@@H]21	0	3	/	/	/	/
COc1cc2c(c(OC)c1OC)-c1ccc(OC)c(=O)cc1C(NC(=O)c1ccccc1)CC2 (stereo not drawn)	70*	?	-50	0	8	33
COc1ccc(S(=O)(=O)N2CCCCN3[C@H](CO)[C@@H](c4ccc(-c5cccnc5)cc4)[C@H]3C2)cc1	12	/	/	/	/	/
C[C@@H]1CN([C@H](C)CO)C(=O)c2cc(NC(=O)Nc3ccc(C(F)(F)F)cc3)ccc2O[C@@H](C)CCCCO[C@H]1CN(C)C(=O)c1ccccc1	102*	46	/	/	/	/
NC1=C(Br)C(=O)c2ccccc2C1=O	22	4	-69	-1	-8	71*
O=C(CNC(=S)N(Cc1ccc(F)cc1)C1CCCCC1)NCC1CCCO1 (stereo not drawn)	3	-1	-7	10	2	-5
COc1ccc(Nc2c3c(nc4ccccc24)CCC3)cc1	33	30	40	31	7	21
CC(=C1C(=O)c2ccccc2C1=O)N1CCN(CCN=CC2=C(O)CC(C)(C)CC2=O)CC1	27	4	1	-22	1	-5
C[C@H](CO)N1C[C@H](C)[C@H](CN(C)S(=O)(=O)c2cn(C)cn2)Oc2ccc(NC(=O)Nc3ccc(C(F)(F)F)cc3)cc2CC1=O	43	61*	-15	2	-8	24
